Assay outcomes from PubChem BioAssay.
Rows were chosen to be rich in hits. Some 3.5% of all compounds tested hit in one or more screens of this group.
ANO1 block: inhibitors of mouse TMEM16A calcium-activated chloride channel | Q8BHY3 | HEK293 TMEM16A/YFP iodide influx fluorescence, ionomycin | normalized B-score (activity score, 25-100; higher = stronger inhibition) at 10 µM | 310,000 tested, 1.2% active;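 active = ratio plate-corrected score three or more library SD toward inhibition, starting fluorescence score within five deviations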;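 also: score derived from kinetic fluorescence span divided by baseline fluorescence per well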
TMEM16A act: mouse TMEM16A channel activation, primary screen. Q8BHY3. HEK293 TMEM16A/YFP-H148Q/I152L, iodide quench fluorescence; stronger effect = lower value. B-score at 10 µM. 340,000 tested, 0.3% active. AID 623877;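 active = fluorescence-ratio B-score plate-corrected deviation score at least 3 library SD below zero, with starting fluorescence score within 5 deviations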;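 also: channel opened by trigger with iodide after compound preincubation; score built on the fluorescence ratio of max minus min over baseline; more negative score means more quench and so TMEM16A activation or potentiation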
KCNK3 block: human KCNK3 channel inhibition, primary screen | O14649 | CHO-KCNK3 thallium flux, FluxOR fluorescence; stronger effect = lower value | B-score at 10 µM | 340,000 tested, 0.84% active;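 active = B-score under library mean minus 4 SD, starting fluorescence ratio at most library mean plus 5 SD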;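 also: more negative B-score means stronger inhibition of thallium flux through KCNK3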
Target sequence (O14649 whole entry, looked up): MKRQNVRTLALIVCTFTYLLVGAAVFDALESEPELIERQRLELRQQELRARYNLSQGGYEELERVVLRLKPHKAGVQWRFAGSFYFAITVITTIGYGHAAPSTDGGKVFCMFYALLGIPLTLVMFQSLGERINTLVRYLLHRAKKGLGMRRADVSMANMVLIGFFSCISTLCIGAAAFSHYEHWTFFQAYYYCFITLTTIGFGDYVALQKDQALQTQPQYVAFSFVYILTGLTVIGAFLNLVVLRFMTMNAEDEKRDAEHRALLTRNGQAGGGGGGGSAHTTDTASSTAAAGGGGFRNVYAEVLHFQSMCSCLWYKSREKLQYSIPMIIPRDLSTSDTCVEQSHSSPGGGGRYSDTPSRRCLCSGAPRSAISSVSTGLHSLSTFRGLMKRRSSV
KCNK9 inh: human KCNK9 channel inhibition; HEK293 KCNK9, FluxOR thallium flux fluorescence; stronger effect = lower value; B-score at 10 µM; 310,000 tested, 1.2% active;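 active = ratio B-score over 3 SD below the library mean, with starting fluorescence within 5 SD of its mean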;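 also: negative B-score means less thallium flux so channel inhibition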
Kir21 inh: inhibitors of mouse Kir2.1 inward-rectifier potassium channel; HEK293-Kir2.1, FluxOR thallium flux fluorescence; stronger effect = lower value; B-score at 10 µM; 310,000 tested, 0.85% active; AID 1672;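 active = fluorescence ratio B-score at or below minus 3 SD of library scores, with starting-brightness B-score within 2 SD, cut at about -4.2 in these data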;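 also: channel flux triggered by added potassium and thallium sulfate stimulus; B-score of peak minus minimum fluorescence over baseline after thallium stimulus; more negative B-score means stronger Kir2.1 block with less thallium influx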
* marks the source's active call; other numbers are inactive results; i = inactive; . = no result given; ! = not active in a repeat.

SMILES	ANO1 block	TMEM16A act	KCNK3 block	KCNK9 inh	Kir21 inh
S=C(NCC1CCCO1)N1CCN(c2ccccc2)CC1 (configuration not stated)	i	i	i	i	0.15
CC(C)[C@@H](NC(=O)C1CCC(CNC(=O)[C@H](Cc2ccccc2)NC(=O)OC(C)(C)C)CC1)C(=O)O (some centres not stated)	i	i	i	i	2.8
O=C(COc1ccccc1Cl)N1CCN(c2ccc([N+](=O)[O-])c(N3CCOCC3)c2)CC1	i	i	i	i	-0.02
CC(OC(=O)c1ccc(NC(=O)CC#N)cc1)C(=O)NC(c1ccccc1)c1ccccc1 (configuration not stated)	.	i	i	.	.
CN1/C(=C\C=O)C(C)(C)c2ccccc21	i	i	i	i	-0.14
Cc1nn(Cc2ccc([N+](=O)[O-])cc2)c(=O)n1N(C)c1ncc(C(F)(F)F)cc1Cl	i	i	i	i	-0.69
O=C(/C=C/c1ccc(Cl)cc1Cl)NCCSCc1ccccc1	100*	i	i	i	1.1
COc1ccc(OC)c(Nc2nc(-c3sc(N)nc3C)cs2)c1	i	i	i	-6.7*	0.1
Cc1noc(C)c1COc1cccc(C(=O)Nc2ccc(Br)cc2F)c1	.	i	-9.2*	.	.
O=C(CN1CCCCC1)Nc1cccc(Br)c1	i	i	i	i	0.16
COc1ccc(N(CC(O)Cn2c3ccccc3c3ccccc32)S(=O)(=O)c2ccccc2)cc1 (configuration not stated)	i	-4.8*	i	-7.5*	0.98
COC(=O)c1sccc1NC(=O)c1cc2c(s1)CCCC2	i	i	i	-6.7*	0.11
O=C1c2ccccc2C(Nc2ccc(-c3nc4ccccc4[nH]3)cc2)N1Cc1ccco1 (configuration not stated)	i	i	-11*	i	0.48
COc1ccc(CCNCc2cc(C)n(-c3ccc(OC)cc3)c2C)cc1	i	i	i	i	-4.8*
CC(C)Cc1csc(NC(=O)C(C)C)c1C(=O)O	i	i	i	i	0.91
C#CCOCCOCCOCCNc1nc(N2CCN(C(=O)CCCCCCCCCCNC(=O)Cn3cc(CCCCCN)nn3)CC2)nc(N2CCN(C(=O)CCCCCCCCCCNC(=O)[C@H]([C@@H](C)CC)n3cc(CCCCCN)nn3)CC2)n1	25*	-13*	i	.	.
O=C(Nc1nccs1)c1ccc(COc2ccccc2Br)o1	i	i	i	-7.1*	-0.72
CCc1ccc(OCC(=O)Nc2ccncc2)cc1	i	i	i	i	-0.23
COCCN(Cc1nc2ccccc2c(=O)[nH]1)C(=O)COc1cccc(C(C)=O)c1	.	i	i	.	.
Cc1ccc(C)c(OCCC(=O)OCC(=O)Nc2ccc(Cl)cn2)c1	i	i	i	i	0.22
CCN1CCN(CCOc2cccc(Oc3ccccc3)c2)CC1	i	i	i	i	-4.5*
CCCCCC(=O)Nc1ccc(N2CCN(C(=O)CCC)CC2)cc1	100*	i	i	i	1.2
CCN(CC(=O)Nc1cccc(C(C)=O)c1)S(=O)(=O)c1ccc(C)cc1	i	i	i	i	-2.7
Cc1cccc(NC(=O)C(=O)NCC2CCCN2S(=O)(=O)c2ccccc2)c1 (configuration not stated)	i	i	i	i	0.24
O=C(CSc1nnc(COc2ccc(F)cc2)o1)N1c2ccccc2CCc2ccccc21	i	i	i	-13*	1.6
SMILES	ANO1 block	TMEM16A act	KCNK3 block	KCNK9 inh	Kir21 inh
CCOc1ccc(NC(=O)c2cc3ccccc3cc2OC)cc1	i	i	i	i	1.9
Cc1cccn2c(=O)c3cc(C#N)c(=NC(=O)c4ccccc4)n(Cc4ccco4)c3nc12	i	i	-9.1*!	-7.3*	-0.07
Cn1c(=O)c(C#N)c(-c2ccc(F)cc2)c2cc(C(=O)c3cc(Cl)cc(Cl)c3O)cnc21	100*	i	i	i	-4
O=C(Nc1ccc(Cl)cc1)N1CCN(C(=O)C2CCCO2)CC1 (configuration not stated)	i	i	i	i	0.17
COc1cccc(CN(C)C(=O)c2ccc(OCC(=O)Nc3cccc(C(F)(F)F)c3)c(OC)c2)c1	100*	i	i	i	-0.03
O=C(NCC1CCCO1)C1CCCN(S(=O)(=O)c2cc(Cl)ccc2Cl)C1 (configuration not stated)	i	i	i	i	-1.6
O=[N+]([O-])c1cccc(-c2ccc(C(=S)N3CCOCC3)o2)c1	i	i	i	i	2.2
NC(=O)c1ccccc1NC(=O)c1ccccc1Cl	i	i	i	i	1.2
Cc1cc(C)nc(/N=C(\N)Nc2ccccc2-c2ccccc2)n1	i	i	i	i	-1.6
COc1ccc(NC2CCCN(C(=O)CSc3ccccc3)C2)cc1 (configuration not stated)	i	i	i	i	-3.2
CCOc1ccc(S(=O)(=O)Nc2cccc(Cl)c2)cc1	i	i	i	i	1.7
Cc1cccc(N2C(=O)c3cccc(Oc4ccc(Cl)cc4)c3C2=O)c1	i	-7.3*	i	i	0.02
O=C(NCc1cccnc1)Nc1ccc(F)cc1F	i	i	i	i	-0.98
COC(=O)Oc1c(Br)c(=O)oc2ccccc12	i	i	i	i	-4.8*
CC(C)Cn1c(SCC(=O)NC(=O)NC2CCCC2)nc2ccccc21	25*	i	i	i	1.2
FC(F)(F)c1cnc(NNC(=S)Nc2ccc(Cl)cc2)c(Cl)c1	25*	i	i	i	-0.11
CCOc1cc(C)c(Cl)cc1S(=O)(=O)N1CCCC1	i	i	i	i	-5.5*
COc1cccc(N=Nc2c(=O)[nH]n3c(=O)cc(C)[nH]c23)c1	i	-21*	i	i	0.28
CC(=O)Nc1c(C(=O)Nc2ccc3c(c2)OCO3)oc2ccccc12	i	i	i	i	-0.32
Cc1ccc(CSc2nnc([C@@H]3CCCN3C(=O)OC(C)(C)C)o2)cc1	i	i	i	i	-7.1*
S=C(NCCc1ccccc1)Nc1cccc2cnccc12	i	i	i	i	0.58
O=C(Nc1ccccc1)N1CCN(c2cccc(C(F)(F)F)c2)CC1	i	i	i	-7.4*	-0.25
COc1ccc(C(=O)C2CCN(C(=O)c3ccc(F)cc3)CC2)cc1	i	i	i	i	0.34
CN(CCOc1ccccc1)CC(=O)Nc1cc([N+](=O)[O-])ccc1Cl	i	i	i	i	-4.7*
CN(C)c1ncc(S(=O)(=O)c2ccccc2)c(N)n1	i	i	i	i	0.15
